# Test results: the supplement of paper PMC6522484
# ± gives the standard deviation of the averaged measurements.
# Key:
# [1] = test system: DLD1; assay: cell viability (CellTiter-Glo) relative to plate median (fraction of plate median); higher = more viable cells; details: 5 µM; treatment time 24 h; reporter: 7TFP
# In short: (§1)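 For this screen, colorectal cancer cell lines carrying stable lentiviral TCF/Wnt firefly luciferase reporters, either 7TFP or TCF4/Wnt, were seeded into 384-well plates. A day's wait of 24 h preceded addition of library compounds at a final 5 µM, which stayed on the cells for 24 h. Firefly luciferase or CellTiterGlo luminescence, read on parallel plates, was normalised to the plate median per well, and the reported value is the mean of two independent replicates.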
# [2] = test system: HCT116; assay: as above; details: 5 µM; treatment time 24 h; reporter: TCF4/Wnt
# In short: as §1
# [3] = test system: SW480; assay: as above; details: 5 µM; treatment time 24 h; reporter: 7TFP
# In short: as §1
# [4] = test system: DLD1; assay: TCF/Wnt firefly luciferase reporter signal relative to plate median (fraction of plate median); higher = higher Wnt reporter signal; details: 5 µM; treatment time 24 h; reporter: 7TFP
# In short: as §1
# [5] = test system: SW480; assay: as above; details: 5 µM; treatment time 24 h; reporter: 7TFP
# In short: as §1
SMILES,cell viability [1],cell viability [2],cell viability [3],TCF/Wnt firefly luciferase reporter signal [4],TCF/Wnt firefly luciferase reporter signal [5]
CC(=O)C1=C(CO)C(=O)c2cccc(O)c2C1=O [Bhimamycin E],1.05 ± 0.042,1.04 ± 0.068,0.9945 ± 0.0021,0.983 ± 0.14,1.01
C[C@@H]1CC[C@@]2(OC1)O[C@H]1C[C@H]3[C@@H]4CC=C5C[C@@H](O)CC[C@]5(C)[C@H]4CC[C@]3(C)[C@H]1[C@@H]2C,1.01 ± 0.14,0.973 ± 0.025,0.93 ± 0.046,0.89 ± 0.063,0.998 ± 0.06
CC1(C)C[C@@H]2/C(CO)=C\C=C/[C@@](C)(O)CC[C@]21O,1.08 ± 0.2,0.946 ± 0.063,1 ± 0.022,1.11 ± 0.24,0.818 ± 0.093
Nc1ncnc2c1ncn2[C@@H]1O[C@H](CO)[C@@H](O)[C@H]1O,1.06 ± 0.014,1.06 ± 0.09,1.04 ± 0.035,1.07 ± 0.17,1.15 ± 0.028
"C[C@@H]1CC(=O)c2c(ccc3c2C(=O)c2cccc(O)c2C3=O)C1 [Ochromycinone (Isoform C, Compound ID 7613)]",1.02 ± 0.091,1.08 ± 0.099,1.1 ± 0.064,1.09 ± 0.13,1.04 ± 0.11
CO[C@H]1C[C@H](O[C@H]2[C@H](C)[C@@H](O[C@@H]3O[C@H](C)C[C@H](N(C)C)[C@H]3O)[C@@H](C)C[C@@]3(CO3)C(=O)[C@H](C)[C@@H](O)[C@@H](C)[C@@H](C)OC(=O)[C@@H]2C)O[C@@H](C)[C@@H]1O,0.97 ± 0.0028,0.91 ± 0.087,0.915 ± 0.05,0.869 ± 0.05,1.05 ± 0.1
Cc1cc(=O)oc2cc(O)c(O)cc12,0.951 ± 0.035,0.886 ± 0.071,0.98 ± 0.057,0.711 ± 0.25,1.085 ± 0.0071
COc1ccc2c(=O)c(CC(=O)O)coc2c1,0.968 ± 0.059,0.984 ± 0.08,0.968 ± 0.012,1 ± 0.021,0.985 ± 0.092
Cn1c(=O)c2nc(C3CCCC3)[nH]c2n(C)c1=O,1.07 ± 0.064,1.05 ± 0.1,1.02 ± 0.047,1.01 ± 0.17,0.968 ± 0.039
Cc1cccc(C(=O)O)c1O,1.02 ± 0.039,0.934 ± 0.078,0.96 ± 0.0099,0.869 ± 0.12,0.922 ± 0.059
O=C(O)c1cccnc1,1.05 ± 0.042,1.01 ± 0.11,1.06 ± 0.05,0.969 ± 0.039,0.976 ± 0.062
CCC[C@H](N[C@@H](C)C(=O)N1[C@H](C(=O)O)C[C@@H]2CCCC[C@@H]21)C(=O)OCC,1.03 ± 0.05,1.08 ± 0.035,0.961 ± 0.037,0.982 ± 0.025,1.08 ± 0.078
NCCCCN,0.96 ± 0.047,0.983 ± 0.02,0.97 ± 0.057,1.18 ± 0.15,1.1 ± 0.05
O=C(CCCCC(=O)Nc1c(I)cc(I)c(C(=O)O)c1I)Nc1c(I)cc(I)c(C(=O)O)c1I,1.05,1.08 ± 0.16,1.01 ± 0.03,1.05 ± 0.028,1.06 ± 0.021
C[C@@]12C[C@@]3(O)O[C@@H](O1)[C@]1(COC(=O)c4ccccc4)[C@H]3C[C@@]12O[C@@H]1O[C@H](CO)[C@@H](O)[C@H](O)[C@H]1O,1.06 ± 0.014,0.887 ± 0.12,1.015 ± 0.0071,0.941 ± 0.052,1.01 ± 0.21
CC(=O)OCC(=O)[C@H]1CC[C@H]2[C@@H]3CC=C4C[C@@H](O)CC[C@]4(C)[C@H]3CC[C@]12C,1.04 ± 0.05,1.03 ± 0.057,1.04 ± 0.028,1.01 ± 0.13,0.975 ± 0.064
CC(CCC(=O)O)[C@H]1CCC2C3C[C@H](O)[C@@H]4C[C@H](O)CC[C@]4(C)C3CC[C@@]21C (stereo partly drawn) [alpha-HYDROXYDEOXYCHOLIC ACID],1.04 ± 0.13,1.1 ± 0.078,1.06 ± 0.014,0.947 ± 0.1,0.974 ± 0.052
CC1(C)S[C@@H]2[C@H](NC(=O)C(C(=O)O)c3ccccc3)C(=O)N2[C@H]1C(=O)O (stereo not given in full),0.912 ± 0.073,0.9345 ± 0.0064,0.9405 ± 0.005,0.999 ± 0.13,1.05 ± 0.021
COC(=O)/C=C/C(C)=C\C=C\C(C)=C\C=C\C=C(C)\C=C\C=C(C)\C=C\C(=O)O,1.05 ± 0.057,1.05 ± 0.028,0.968 ± 0.046,0.981 ± 0.042,0.997 ± 0.047
COc1cc2oc3cc(OC)c(OC)c(CC=C(C)C)c3c(=O)c2c(O)c1CC=C(C)C,1.08 ± 0.16,1 ± 0.078,1.02 ± 0.054,1.1 ± 0.19,0.968 ± 0.046
Cc1noc(NS(=O)(=O)c2ccc(N)cc2)c1C,0.904 ± 0.0057,1.04 ± 0.13,0.915 ± 0.044,1.02 ± 0.076,0.984 ± 0.079
CCOC(=O)N1CCC(=C2c3ccc(Cl)cc3CCc3cccnc32)CC1,0.987 ± 0.047,0.896 ± 0.064,0.962 ± 0.068,1.08 ± 0.19,0.94 ± 0.032
C=CCCCCCCCCC(=O)[O-].C=CCCCCCCCCC(=O)[O-].[Zn+2],0.996 ± 0.049,0.903 ± 0.011,0.964 ± 0.023,0.94 ± 0.24,0.968 ± 0.041
CCCSc1ccc2[nH]c(NC(=O)OC)nc2c1,0.966 ± 0.039,0.893 ± 0.17,0.986 ± 0.016,1.1 ± 0.028,1.04 ± 0.1
CC(=O)OCC(=O)[C@@]1(O)CC[C@H]2[C@@H]3CCC4=CC(=O)C=C[C@]4(C)[C@H]3[C@@H](O)C[C@@]21C,0.992 ± 0.04,0.864 ± 0.1,0.936 ± 0.0042,1.08 ± 0.11,1.11 ± 0.092
O=c1c(-c2ccc(O)cc2)coc2cc(O)cc(O)c12 [Genistein (Biofocus)],1.05 ± 0.078,1.04 ± 0.09,1.08 ± 0.099,1.21 ± 0.15,1.06 ± 0.021
C[C@]12C=CC(=O)C=C1CC[C@@H]1[C@@H]2[C@@H](O)C[C@@]2(C)[C@H]1CC[C@]2(O)C(=O)CO,1.01 ± 0.014,1.09 ± 0.035,1.04 ± 0.069,1.03 ± 0.035,1.04 ± 0.088
CN(Cc1cnc2nc(N)nc(N)c2n1)c1ccc(C(=O)N[C@@H](CCC(=O)O)C(=O)O)cc1,0.475 ± 0.1,1.055 ± 0.0071,1.1,0.739 ± 0.3,1.07 ± 0.064
